Each structure is given as a SMILES string. The source made the active and inactive calls.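 The calls were made as follows: active = ATP loss in HepG2 cells with fitted half-maximal concentration at most twice the top tested dose; inconclusive = flat curve showing moderate loss, or a poor fit; inactive = opposite effect, flat near zero, or weaker potency.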

This assay is described as follows: HepG2 cell cytotoxicity, dose response, cytotoxicity control, luminescence, dry powder, set 5 (AID 743185).

`CSc1ccc(/C=N/NC(=O)c2ccc3nc[nH]c3c2)cc1`: the compound was called inactive.
As for `O=C(N/N=C/c1c[nH]c2ccccc12)c1cccs1`, the entry is “inactive”.
